Data taken from PubChem BioAssay (NCI).
About 83,000 compounds went through this panel and 20% of them were active in at least one assay; those are over-represented in the sample as a whole.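 Testing used 96-well plates and a 48-hour single-concentration exposure. Example: -40 means 40% of the starting cells died.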 A number with no mark means an inactive call. Activity calls are given as the source filed them. How the source made its calls: active means growth percent below 10; inactive means the rest.

Assays:
Experiment in all cases: NCI-60 one-dose screen, 48 h (100 = growth as untreated, 0 = no growth, -100 = all killed)
Settings in all cases: 10 µM
DU-145 prostate = system: DU-145 prostate
K-562 leukemia = system: K-562 leukemia
MALME-3M melanoma = system: MALME-3M melanoma
MDA-MB-231 breast = system: MDA-MB-231 breast
RXF 393 renal = system: RXF 393 renal
SF-268 CNS = system: SF-268 CNS
SF-295 CNS = system: SF-295 CNS
SF-539 CNS = system: SF-539 CNS
UACC-257 melanoma = system: UACC-257 melanoma
M14 melanoma = system: M14 melanoma

Compound	growth (DU-145 prostate)	growth (K-562 leukemia)	growth (MALME-3M melanoma)	growth (MDA-MB-231 breast)	growth (RXF 393 renal)	growth (SF-268 CNS)	growth (SF-295 CNS)	growth (SF-539 CNS)	growth (UACC-257 melanoma)	growth (M14 melanoma)
CC(=O)Nc1ccc(NC(C)=O)c2c1C(=O)c1ccccc1C2=O	96%	91.4%	86.1%	59.7%	108%	95.9%	99.8%	92.3%	110%	101%
O=C(Nc1cccc(NC(=O)Nc2cc(C(F)(F)F)ccc2Cl)c1)Nc1cc(C(F)(F)F)ccc1Cl	30.8%	16.3%	2.44% (active)	1.95% (active)	32%	48.5%	-23.9% (active)	34%	-4.1% (active)	21.6%
Cc1ccc(C(=O)NC2c3ccccc3Oc3ccccc32)cc1	88.2%	14.3%	53.2%	58.4%	74.9%	64.1%	24.8%	61.3%	57.7%	36%
O=c1cc2oc3cc(O)c(O)cc3c(-c3ccccc3O)c-2cc1O	86%	54.1%	105%	81.9%	60.1%	-1.76% (active)	101%	52.3%	130%	77.1%
O=C(CS)Nc1ccc2ccccc2c1	113%	96.8%	126%	106%	82.8%	85.8%	123%	99.5%	133%	111%
NCC(=O)CCC(=O)O	121%	109%	101%	107%	98.3%	101%	106%	110%	105%	113%
COc1cc(/C=N\Nc2ccccc2)ccc1OC(=O)c1ccccc1	55.3%	12%	89.5%	86.3%	100%	57.5%	50.5%	24.4%	81.8%	60.2%
CCOC(=O)c1[nH]c(C)c(C(=O)O)c1C	114%	102%	122%	107%	115%	105%	122%	105%	111%	124%
C[N+](C)(C)C(=O)c1ccccc1	114%	117%	117%	97.5%	114%	98.2%	114%	98.9%	109%	95.2%
CC(=Nc1ccccc1)C1=C(O)C(Cc2cccc(F)c2)NC1=O (stereo not given)	-37.9% (active)	5.47% (active)	39.8%	25.9%	41.7%	31.1%	-5.61% (active)	-17.5% (active)	40.6%	7.5% (active)
O=C1Cc2ccccc2C(=O)O1	129%	106%	122%	108%	114%	110%	107%	103%	91.9%	98.7%
CN(C)C(C)(C)CC(C)(C)C	99.5%	96.5%	94.2%	101%	103%	103%	104%	94.1%	117%	105%
COc1ccc(-c2cc3c(nn2)-c2ccccc2C3=O)cc1	21.2%	21.9%	-21.1% (active)	59.5%	71.8%	39.1%	-40.7% (active)	82.1%	69.6%	42.9%
C/C(=C\c1cc(Cl)ccc1OCC(=O)O)[N+](=O)[O-]	108%	105%	127%	123%	134%	103%	108%	109%	102%	103%
CC(=O)/C(Cc1ccccc1)=N/O	115%	85.5%	104%	100%	109%	104%	105%	91.9%	89.5%	94.8%
CC(=O)OC1CC2C(C)(C)OC3CC(=O)OCC32C2CCC3(C)C(=CCC3c3ccoc3)C12C (stereo not given)	92.5%	95.5%	85.2%	115%	105%	98.6%	107%	104%	72.7%	115%
CN1C(=O)CN2CCc3ccccc3C2c2cc(Cl)ccc21 (stereo not given)	119%	92.6%	94.3%	93.6%	93.7%	103%	105%	89.4%	112%	97.2%
OC(c1ccccn1)C(O)c1ccccn1 (stereo not given)	115%	96.8%	122%	108%	123%	102%	118%	102%	102%	103%
CCC/C=C(\C)C(C)(C#N)C(=O)OCC (stereo not given)	124%	100%	107%	122%	105%	118%	112%	102%	86.2%	116%
O=C(NCO)c1ccccc1	99.8%	94.5%	91.3%	117%	119%	103%	110%	108%	111%	106%
COc1cccc(Sc2ccc([N+](=O)[O-])c3no[n+]([O-])c23)c1	67.3%	8.93% (active)	27.7%	74.2%	-54% (active)	62.6%	95.9%	95.4%	96.7%	72.1%
OCC(O)C(O)C(O)C(O)/C=N/O (stereo not given)	108%	111%	110%	97.5%	98.9%	98%	105%	106%	62.3%	94.7%
CCOC(=O)Nc1cc2c(c(N)n1)N=C(c1ccccc1)CO2	10.6%	10.1%	64.8%	13.6%	27.3%	38.4%	17%	1.93% (active)	86.4%	15.4%
CC(=O)Nc1c(C)cc(C)cc1C	101%	96.3%	102%	114%	113%	95.4%	94.3%	103%	104%	101%
CC(C)=NNC(N)=S	88.3%	48.2%	78.4%	83.8%	93.1%	90.7%	85.4%	108%	77.9%	65.2%
CC1CCC2C(C)(C)C3CC12CC1OC13C (stereo not given)	117%	123%	107%	110%	98.9%	110%	104%	98.9%	113%	109%
COCCOCCCl	110%	97.5%	112%	118%	119%	101%	102%	106%	104%	101%
COc1ccc(Oc2c(I)cc(CC(NC(C)=O)C(=O)O)cc2I)cc1 (stereo not given)	107%	63.9%	88.4%	78.8%	88.6%	91.7%	62.3%	111%	83.8%	80.8%
Cc1c(C(=O)O)c(=O)n(-c2ccccc2)n1C	118%	108%	163%	118%	119%	119%	91.4%	119%	93.8%	104%
O=C(O)CCCC(=O)O	99.8%	120%	83.8%	106%	99.5%	94.1%	110%	104%	87.9%	106%
